Screening results: PubChem, National Center for Advancing Translational Sciences (NCATS)
Most compounds without a hit are left out; they make up all but 12% or so of the library.
BAZ2B inh – blocks human BAZ2B. Q9UIF8. AID 504333. Potency, µM (top dose mostly 114 µM), inactives show top-dose activity change, negative = inhibition, hits mostly inhibitors. 360,000 tested, 4.4% active. AlphaScreen BAZ2B-H3K14Ac peptide displacement; further: potency means the concentration at half of the fitted maximal effect; on the % scale 0 is the no-effect control and ±100 the full control effect; nearly all actives have a fitted effect of over 60% in size
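Complex of BAZ2B and biotin-H3K14Ac (50 nM apiece) forms over 30 min at RT, then faces library compounds up to 110 uM for another 30 min; AlphaScreen beads added, 20 min dark incubation, luminescence read.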
PLK1 PBD inh – blocks phosphopeptide binding to human PLK1 polo-box domain; AID 720504; 360,000 tested, 2.8% active; Plk1 PBD binding of FITC phosphopeptide, fluorescence polarization; Potency, µM, for the others: max response, negative = inhibition, hits mostly inhibitors; further: potency means the concentration at half of the fitted maximal effect; series mostly up to about 57 µM; on the % scale 0 is the no-effect control and ±100 the full control effect; nearly all actives have a fitted effect of over 65% in size
PI5P4Ka inh – inhibitors of human PI5P4K alpha | PI5P4Kalpha enzyme, ADP-Glo luminescence, 60 min; active compounds read low | max response, % | 330,000 tested, 1.2% active | P48426; active means max response of -50% or lower; inconclusive means between -30% and -50%; inactive means -30% or higher; further: value at the top dose of about 77 µM; on the % scale 0 is the no-effect control and ±100 the full control effect
Target sequence (P48426 whole entry, looked up): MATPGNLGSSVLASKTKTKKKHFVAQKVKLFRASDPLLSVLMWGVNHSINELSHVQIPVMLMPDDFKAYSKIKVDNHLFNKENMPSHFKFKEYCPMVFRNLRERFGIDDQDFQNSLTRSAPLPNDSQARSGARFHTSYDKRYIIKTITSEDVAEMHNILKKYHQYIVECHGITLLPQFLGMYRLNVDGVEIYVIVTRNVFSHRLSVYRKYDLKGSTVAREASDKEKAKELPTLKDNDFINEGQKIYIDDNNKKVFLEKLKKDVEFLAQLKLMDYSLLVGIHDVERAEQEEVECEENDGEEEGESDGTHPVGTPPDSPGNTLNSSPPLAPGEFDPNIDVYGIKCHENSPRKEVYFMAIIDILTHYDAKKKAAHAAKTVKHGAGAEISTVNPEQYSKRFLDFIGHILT
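Single end-point luminescence (ADP-Glo) quantified ADP from PI5P4Kalpha turnover; ATP 5 microM final, 1 h at RT, 0.1% CHAPS and 0.28 mM EGTA in HEPES pH 7.4.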
G9a inh – inhibitors of human histone lysine methyltransferase G9a; Q96KQ7; G9a H3K9 monomethylation, AlphaScreen, 2 h; Potency, µM (highest dose often 102 µM), inactives show at the highest dose activity, negative = inhibition, actives largely listed as inhibitors; 350,000 tested, 8.8% active; further: potency means the concentration at half of the fitted maximal effect; on the % scale 0 is the no-effect control and ±100 the full control effect; nearly all actives have a fitted effect of over 75% in size
Target sequence (Q96KQ7 913-1193 limits assumed): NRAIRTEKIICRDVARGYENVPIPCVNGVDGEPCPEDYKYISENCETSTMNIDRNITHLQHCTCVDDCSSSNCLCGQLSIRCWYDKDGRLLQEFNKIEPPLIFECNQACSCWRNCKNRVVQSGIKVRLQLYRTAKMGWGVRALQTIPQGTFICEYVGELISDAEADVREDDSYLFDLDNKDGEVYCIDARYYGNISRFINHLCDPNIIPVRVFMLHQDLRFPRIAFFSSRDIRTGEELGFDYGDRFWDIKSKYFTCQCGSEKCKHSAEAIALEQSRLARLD
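Enzyme 20 nM + cpd, 15 min RT; add b-H3K9 pep 500 nM / SAM 20 uM; 2 h RT; anti-H3K9me1 Ab 0.5 ug/mL + SA donor / anti-rabbit acceptor beads 20 ug/mL each, 10 min; AlphaScreen read.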
JMJD2A Tudor inh – JMJD2A Tudor domain (human) inhibition; Potency, µM (top dose mostly 114 µM), inactives show at the top dose activity change, negative = inhibition, actives largely listed as inhibitors; AID 504339; AlphaScreen JMJD2A-Tudor / H3K4me3 peptide binding; 390,000 tested, 4.4% active; O75164; further: potency means the concentration at half of the fitted maximal effect; on the % scale 0 is the no-effect control and ±100 the full control effect; nearly all actives have a fitted effect of over 50% in size
HP1b binding inh – HP1-beta chromodomain-methylated histone interaction inhibition. Potency, µM (top dose mostly 114 µM), for the others: at the top dose activity change, negative = inhibition, usual class: inhibitors. AlphaScreen HP1-beta / biotin-H3K9me3 peptide binding. 390,000 tested, 0.56% active. AID 540317; further: potency means the concentration at half of the fitted maximal effect; nearly all actives have a fitted effect of over 70% in size
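HP1-beta protein (50 nM final) preincubated 30 min at room temperature with biotinylated H3(1-18)K9me3 peptide (50 nM) in PBS pH 7.4, 0.01% Tween-20, then compound added for 30 min. AlphaScreen streptavidin donor/nickel chelate acceptor beads (10 ug/mL final), 30 min dark, luminescence read.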
Starred values were filed as active, the others as inactive; u = inconclusive; x = no result shown; ! = not confirmed by another sample; [ ] = dose if it differs, or a comment. Unless noted, the call rests on the fitted dose curve; in most records, active means well fitted curve in the direction sought with a large enough effect; inconclusive means small, poorly fitted or top-dose-only effect, or another doubt; inactive means no such curve, though single readings can be large; an effect the other way counts as inactive or inconclusive.

SMILES	BAZ2B inh	PLK1 PBD inh	PI5P4Ka inh	G9a inh	JMJD2A Tudor inh	HP1b binding inh
CC1(C(=O)NS(=O)(=O)C2CC2)CCN(C(=O)c2cc(F)cc(F)c2)C1 (stereo unspecified)	x	-1.4%	0.2	x	x	x
O=C(NNC(=S)NC(=O)c1cccnc1)c1ccc(F)cc1	14.4%	-29.4%	-19.6	x	-14.1%	-1.0%
CC(C)(C)c1ccc(OCC(=O)OCCNC(=O)c2cccnc2)cc1	4.8%	0.9%	-2.5	50.1µM*	-22.5%	35.7%
COc1ccc(CNC(=O)c2ccc(N3CCOCC3)c([N+](=O)[O-])c2)cc1	-24.5%	6.1%	3.1	-10.9%	-16.8%	26.6%
CC1=C(C#N)C(c2cccnc2)C2=C(N1)c1ccccc1C2=O (stereo unspecified)	-35.0%	-11.6%	1.2	35.5µM*	-9.0%	12.5%
CCOc1ccc(CN(C)CC(=O)Nc2cccc3ccccc23)cc1OC	x	2.5%	0.4	7.08µM*	0.794µM*	u
COc1cc(OC)cc(-c2c(C#Cc3ccsc3)c3cc(-c4ccc(OC)nc4)ccc3n2C)c1	3.2%	-13.4%	1.0	1.8%[0.501 µM]	-0.7%	64.1%
O=C(NC1=C(Nc2ccc(Cl)cc2)C(=O)c2ccccc2C1=O)c1ccccc1	u	-20.1%	u	7.94µM*	-3.2%[57.1 µM]	u
NC(=O)C1CCN(Cc2nc3cc(Cl)ccc3c(=O)[nH]2)CC1	5.2%	-1.5%	-22.4	6.9%[59 µM]	-22.0%	2.1%
Cc1nnc(NC(=O)c2ccc3c(c2)OCO3)s1	-1.0%	-9.4%	1.8	-2.0%	0.3%	23.8%
CCC1CCCCN1CCCNC(=O)CC1Oc2ccc(C)cc2NC1=O (stereo unspecified)	2.4%	-20.9%	2.1	31.6µM*	-9.9%	57.1%
COc1cccc(/C=N/NC(=O)c2oc3nc(-c4ccccc4)cc(-c4ccco4)c3c2N)c1	-19.6%	3.4%	-7.3	31.6µM*	-9.7%	36.9%
COc1ccc(CN2C(=O)c3cccnc3C2Nc2cc(Cl)c(OC)cc2OC)cc1 (stereo unspecified)	50.1µM*	-24.1%	x	44.7µM*	35.5µM*	u
CCN(CCNC(=O)C1CCCN(Cc2nc(-c3ccc(OC)cc3)oc2C)C1)c1ccccc1 (stereo unspecified)	11.2µM*	-0.9%	x	-32.5%[12.7 µM]	31.6µM*	-42.0%
Cc1cccc(C(=O)OC(C)C(=O)Nc2ccc(S(=O)(=O)Nc3ncccn3)cc2)c1C (stereo unspecified)	8.9%	-2.1%	-2.4	u	-17.3%	16.6%
C#CCOCCOCCOCCNc1nc(N2CCN(C(=O)Cn3cc(CCCN=C(N)N)nn3)CC2)nc(N2CCN(C(=O)Cn3cc(CCCN=C(N)N)nn3)CC2)n1	u	x	x	25.1µM*	x	x
COC(=O)C1=C(C)N(Cc2ccc(C)cc2)C(=O)/C1=C\c1cc(OC)c(OC)c(OC)c1	39.8µM*	-5.0%	15.1	25.1µM*	11.2µM*	-21.5%
COc1ccc(CNC(=O)C2CCN(c3nnc(-n4cccc4CNc4ccc(C)cc4)s3)CC2)c(OC)c1	-21.7%	x	x	1.41µM*	-27.3%	0.9%
COc1ccccc1/C=C/C(=O)NCC(=O)N=Nc1c(O)[nH]c2ccccc12	u	3.5%	-8.6	48.8%	17.5%	30.2%
Nc1nc2c(ncn2[C@@H]2O[C@H](CNC(=O)[C@H](N)Cc3cncn3COCc3ccccc3)[C@@H](O)[C@H]2O)c(=O)[nH]1	x	2.7%	-0.3	x	x	x
COc1ccc(C2CC(=O)N(CC(=O)Nc3ccc(C(F)(F)F)cc3)c3ccccc3S2)cc1 (stereo unspecified)	-15.8%	x	x	0.7%[59 µM]	-13.8%	22.6%
COc1cc(CC(=O)NC(c2ccccc2)c2ccccc2)cc(OC)c1OC	-2.9%	21.2µM*	-12.0	6.9%[59 µM]	u	-6.2%
NNc1nc2c(Cl)ccc(Cl)c2s1	50.1µM*	-2.7%	u	u	44.7µM*	-31.2%
Oc1ccc(C2Oc3cc(O)cc(O)c3CC2O)cc1 (stereo unspecified)	x	x	x	-19.8%[2.33 µM]	x	x
CCCCNC(=O)C1(NC(=O)Nc2ccc(C)cc2)CCCCC1	-2.4%	7.52µM*	u	10.7%	-31.6%[11.4 µM]	-10.7%
SMILES	BAZ2B inh	PLK1 PBD inh	PI5P4Ka inh	G9a inh	JMJD2A Tudor inh	HP1b binding inh
C=CCn1c(O)c(C2=c3ccccc3=NC2=O)s/c1=N/c1nccs1	-32.9%	-1.0%	-15.0	u	-24.1%	-0.7%
COc1ccc(-c2nc(CS(=O)CC(=O)NCCc3ccc(OC)c(OC)c3)c(C)o2)cc1 (stereo unspecified)	-9.9%	-13.7%	-0.9	19.0%	-16.8%	50.1%
COc1cc(/C=N/N(c2ccccc2)c2ccccc2)ccc1O	44.7µM*	-9.0%	26.1	28.2µM*	31.6µM*	-32.7%
COc1ccc([N+](=O)[O-])cc1NC(=O)C(C)NNC(=O)c1cccc([N+](=O)[O-])c1 (stereo unspecified)	x	-1.6%	-10.7	x	-13.5%	18.1%
CCOC(=O)c1[nH]c2cc(OC)c(OC)cc2c1NC(=O)CN1CCN(c2ccc(OC)cc2)C(C)C1 (stereo unspecified)	44.7µM*	x	x	22.4µM*	x	x
C/C(=N\NC(=O)c1c[nH]c2ccccc12)c1ccc2c(c1)OCO2	-3.5%	u	-1.6	6.3%	-34.0%	8.1%
CCn1nc(C)cc1C(=O)N1CCCC(Nc2ccc(F)c(F)c2)C1 (stereo unspecified)	-16.4%	-0.2%	9.6	16.6%	-11.8%	40.4%
CCOc1ccc(NC(=O)CC2C(=O)N(CC)C(=S)N2CCN2CCOCC2)cc1 (stereo unspecified)	-9.3%	26.7µM*	6.8	24.9%	50.1µM*	-4.1%
CC(=O)Nc1ccc(SC(Sc2ccc(NC(C)=O)cc2)c2ccccc2)cc1	x	16.8µM*	1.9	x	-16.0%	25.6%
COc1ccccc1CN1CCNC(=O)C1CC(=O)NC1CCCCCC1 (stereo unspecified)	-25.7%	-4.7%	-11.2	15.8µM*	-15.8%	33.8%
CC(=O)Nc1ccc(S(=O)(=O)NC2(C(F)(F)F)NC(=O)N(CC(C)C)C2=O)cc1 (stereo unspecified)	5.3%	-8.9%	-5.7	-36.3%	-14.2%	4.3%
CC(C)(C)c1ccc(OCCCn2ccnc2)cc1	50.1µM*	-3.7%	12.6	22.4µM*	25.1µM*	u
CCOC(=O)c1sc2nc(CN3CCCCC3)nc(Cl)c2c1C	-31.9%	-1.2%	-8.0	50.1µM*	-7.7%	27.1%
Cc1cc(C)c(OCCCCN2CCC(C)CC2)c(Br)c1	u	-4.6%	-4.3	-47.1%	5.01µM*	u
COc1ccc(C(C(=O)NC2CCCCC2)N(C(=O)c2ccco2)c2ccccc2C(C)=O)cc1OC (stereo unspecified)	-8.9%	-0.5%	-7.2	-1.4%	-19.0%	17.5%
Cc1cc(C(=O)OCC(=O)NC(=O)C2CCCCC2)ccc1[N+](=O)[O-]	x	x	x	x	-7.1%	19.9%
O=C(/C=C/c1ccccc1)C1C(=O)c2ccccc2C1=O	10.2%	-24.4%	-18.3	-5.4%[59 µM]	-13.4%	15.3%
Cn1c(=O)c2c(nc(NC(Cc3ccccc3)C(=O)O)n2Cc2ccccc2)n(C)c1=O (stereo unspecified)	u	-14.3%	-5.5	56.2µM*	-23.0%	22.5%
